Structures are written as SMILES. Values joined by “and” are separate entries in the source; they are usually repeats but may differ in a detail not shown here. Equal entries are not always repeated. Results filed as inconclusive are left out. Some structures have more than one record in an assay (separate samples or runs), and their calls can disagree. Active and inactive are the calls of the source. How the source made its calls, unless noted: active means hit-call score of the fitted dose curve at least 0.9, where 1 is the maximum; inactive means score below 0.9.

This is an account of results in PubChem BioAssay (EPA / NIEHS).

A short description of experiment [1]: ATG_PPRE_CIS: Attagene CIS-FACTORIAL HepG2 Assay for human Peroxisome Proliferator-activated Response Element (PPRE) (AID 2282958). The conditions noted are these: HepG2 PPRE cis-element reporter, Attagene transcription factor profiling; actives raise or lower the signal. The method in brief:
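HepG2 cells transiently transfected with multiplexed cis-element reporter units measure endogenous transcription factor activity. After 24 h compound exposure, reporter mRNA is quantified by RT-PCR, 6-FAM labeling, HpaI digestion and capillary electrophoresis; bidirectional fits are made against DMSO baseline.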

A short description of experiment [2]: ATG_RORE_CIS: Attagene CIS-FACTORIAL HepG2 Assay for human RAR-related Orphan Receptor Element (RORE) (AID 2282959). The conditions noted are these: HepG2 Attagene cis-factorial RORE reporter, mRNA; actives raise or lower the signal. Summed up: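 HepG2 cells transiently transfected with multiple cis-element reporter transcription units, exposed to chemical for 24 h. Reporter mRNA quantified by RT-PCR, 6-FAM primer-extension labeling, HpaI digestion and capillary electrophoresis; bidirectional fit versus DMSO baseline.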

Experiment [3] in a line: ATG_Sox_CIS: Attagene CIS-FACTORIAL HepG2 Assay for human SRY-box transcription factor (SOX) (AID 2282960). The following applies: HepG2 Attagene cis-factorial SOX reporter, mRNA; actives raise or lower the signal. The method in brief: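 HepG2 cells transiently transfected with cis-element-driven multiple reporter transcription units, dosed 24 h; reporter mRNA measured by RT-PCR, FAM labelling, HpaI digestion and capillary electrophoresis. Bidirectional fit versus DMSO baseline.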

In experiment [4] the target is Transcription factor Sp1 (Homo sapiens) (UniProt P08047). Briefly: ATG_Sp1_CIS: Attagene CIS-FACTORIAL HepG2 Assay for human Specificity Protein 1 (Sp1) (AID 2282961). The conditions noted are these: HepG2 Sp1 cis-reporter transcription, actives raise or lower the signal. The method in brief: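 HepG2 cells transiently transfected with multiple reporter transcription units driven by cis-regulatory elements; Sp1-responsive reporter mRNA measured 24 h after dosing by RT-PCR and capillary electrophoresis fluorescence, fitted bidirectionally against DMSO baseline.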

Experiment [5] can be described thus: ATG_SREBP_CIS: Attagene CIS-FACTORIAL HepG2 Assay for human Sterol Regulatory Element Binding (SREBP) (AID 2282962). The conditions noted are these: HepG2 Attagene cis-factorial SREBP reporter, mRNA; actives raise or lower the signal. The method in brief: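 mRNA induction of transfected cis-promoter reporters in HepG2 cells, 24 h post-dose. Detection: RT-PCR with 6-FAM-labelled products, HpaI digest, capillary electrophoresis. DMSO served as negative control and baseline.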

In experiment [6] the target is Signal transducer and activator of transcription 3 (Homo sapiens) (UniProt P40763). Briefly: ATG_STAT3_CIS: Attagene CIS-FACTORIAL HepG2 Assay for human Signal Transducer and Activator of Transcription 3 (STAT3) (AID 2282963). The following applies: HepG2, Attagene cis-factorial STAT3 reporter transcription; actives raise or lower the signal. The method in brief: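 HepG2 cells transiently transfected with multiple cis-element-driven reporter units report endogenous transcription factor activity. After 24 h compound exposure, reporter mRNA is measured by RT-PCR, 6-FAM labelling, HpaI digestion and capillary electrophoresis. Fitted bidirectionally versus DMSO.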

A short description of experiment [7]: ATG_TA_CIS: Attagene CIS-FACTORIAL HepG2 Assay for human TA Basal Promoter (AID 2282964). The following applies: HepG2 Attagene CIS-factorial TA basal promoter reporter; actives raise or lower the signal. Summed up: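 Background internal-marker endpoint from a 52-component HepG2 cis-reporter panel. Cells treated 24 h; reporter transcripts quantified via RT-PCR and CE fluorescence against DMSO baseline.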

The nature of experiment [8]: ATG_TCF_b_cat_CIS: Attagene CIS-FACTORIAL HepG2 Assay for human T-Cell-Factor with beta-catenin (TCF/b-cat) (AID 2282965). The following applies: HepG2 TCF/beta-catenin cis-reporter transcription, actives raise or lower the signal. Summed up: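 HepG2 cells transiently transfected with cis-promoter-driven multiplexed reporter units; reporter mRNA measured 24 h after dosing by RT-PCR, FAM labelling, HpaI digestion and capillary electrophoresis. Bidirectional fitting relative to DMSO baseline.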

A short description of experiment [9]: ATG_TAL_CIS: Attagene CIS-FACTORIAL HepG2 Assay for human TAL Basal Promoter (AID 2282966).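 Further: background control endpoint measuring basal TAL promoter reporter mRNA not a specific factor.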 The following applies: HepG2 Attagene cis-factorial TAL promoter reporter; actives raise or lower the signal. Summed up:
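HepG2 cells were transiently transfected with promoter-driven multiplexed reporter units and dosed for 24 h. Reporter mRNA was measured by RT-PCR with capillary electrophoresis fluorescence; bidirectional fits used DMSO as baseline, serving as a background control.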

Experiment [10] is described as follows: ATG_TGFb_CIS: Attagene CIS-FACTORIAL HepG2 Assay for human Transforming Growth Factor (TGF) (AID 2282967). The following applies: HepG2 Attagene CIS TGFb reporter, mRNA transcription; actives raise or lower the signal. The method in brief: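 Liver HepG2 line, cis-factorial reporter panel, 24 h dosing. Quantitation: RT-PCR products labeled with 6-FAM, cut with HpaI, resolved by capillary electrophoresis; DMSO-referenced bidirectional analysis.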

A short description of experiment [11]: ATG_VDRE_CIS: Attagene CIS-FACTORIAL HepG2 Assay for human Vitamin D Receptor Element (VDRE) (AID 2282968). The following applies: HepG2 VDRE cis-reporter transcription, actives raise or lower the signal. Summed up: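 Transiently transfected HepG2 cells carrying cis-regulated reporter transcription units were exposed for 24 h. Reporter mRNA was measured by RT-PCR with fluorescent labelling and capillary electrophoresis, and fitted in both directions against DMSO.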

Experiment [12] deals with Estrogen receptor (Homo sapiens) (UniProt P03372). Briefly: ATG_ERa_TRANS: Attagene TRANS-FACTORIAL HepG2 Assay for human Estrogen Receptor alpha (ERa) (AID 2282970; active means hit-call score of the fitted dose curve at least 0.9, where 1 is the maximum). The conditions noted are these: HepG2 Attagene TRANS ERa GAL4 reporter, mRNA. The method in brief:
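HepG2 cells transiently transfected with multiplexed GAL4-UAS reporter units; ERa activity read via exogenous chimeric NR-Gal4 protein. After 24 hour compound exposure, reporter mRNA measured by RT-PCR with 6-FAM labelling and capillary electrophoresis; gain-of-signal fitted relative to DMSO.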

In experiment [13] the target is Steroid hormone receptor ERR1 (Homo sapiens) (UniProt P11474). Briefly: ATG_ERRa_TRANS: Attagene TRANS-FACTORIAL HepG2 Assay for human Estrogen-Related Receptor alpha (ERRa) (AID 2282971; active means hit-call score of the fitted dose curve at least 0.9, where 1 is the maximum). The conditions noted are these: HepG2 Attagene TRANS reporter, ERRa transactivation. Summed up: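 HepG2 cells transiently transfected with multiplexed GAL4-UAS reporter units reading chimeric ERRa-Gal4 activity; 24 h compound exposure. Reporter mRNA measured by RT-PCR, 6-FAM labelling, HpaI digest and capillary electrophoresis; gain of signal fitted versus DMSO baseline.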

The target of experiment [14] is X-box-binding protein 1 (Homo sapiens) (UniProt P17861). Briefly: ATG_Xbp1_CIS: Attagene CIS-FACTORIAL HepG2 Assay for human X-box Binding Protein 1 (XBP1) (AID 2282972). The conditions noted are these: HepG2 XBP1 cis-element reporter, Attagene multiplex; actives raise or lower the signal. Summed up:
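Fluorescence-labelled cDNA fragments from reporter transcripts, separated by capillary electrophoresis, give the signal. Source: HepG2 cells transfected with promoter-driven reporter units, harvested 24 h post-dose. DMSO served as reference for bidirectional curve fitting.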

Experiment [15] can be described thus: ATG_M_19_TRANS: Attagene TRANS-FACTORIAL HepG2 Assay for M19 Transcription Factor (Internal Marker) (AID 2282974; active means hit-call score of the fitted dose curve at least 0.9, where 1 is the maximum). The following applies: HepG2 Attagene TRANS-FACTORIAL M19 internal marker reporter. The method in brief: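 HepG2 cells transiently transfected with multiple GAL4-UAS reporter transcription units were exposed to chemicals for 24 h. Reporter mRNA was read by RT-PCR, 6-FAM primer extension, HpaI digestion and capillary electrophoresis; gain of signal fitted relative to DMSO.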

The nature of experiment [16]: ATG_GAL4_TRANS: Attagene TRANS-FACTORIAL HepG2 Assay for GAL4 (Internal Marker) (AID 2282976; active means hit-call score of the fitted dose curve at least 0.9, where 1 is the maximum). The conditions noted are these: HepG2 Attagene TRANS GAL4 internal marker reporter. Summed up: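 HepG2 cells transiently transfected with multiplexed GAL4-UAS reporter constructs were dosed for 24 h. Reporter mRNA was measured by RT-PCR, 6-FAM primer extension, HpaI digestion and capillary electrophoresis, and gain of signal was fitted relative to DMSO.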

The target of experiment [17] is Estrogen-related receptor gamma (Homo sapiens) (UniProt P62508). Briefly: ATG_ERRg_TRANS: Attagene TRANS-FACTORIAL HepG2 Assay for human Estrogen-Related Receptor gamma (ERRg) (AID 2282977; active means hit-call score of the fitted dose curve at least 0.9, where 1 is the maximum;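 further: hits increase reporter signal over DMSO so potencies reflect activators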). The following applies: HepG2 Attagene TRANS reporter, ERRg transactivation. Summed up: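 HepG2 cells transiently transfected with multiplexed GAL4-UAS reporter units driven by chimeric NR-Gal4 proteins; 24 h exposure. Reporter mRNA quantified by RT-PCR, fluorescent labelling, HpaI digestion and capillary electrophoresis; gain of signal vs DMSO.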

Experiment [18] deals with Bile acid receptor (Homo sapiens) (UniProt Q96RI1). Kind of experiment: ATG_FXR_TRANS: Attagene TRANS-FACTORIAL HepG2 Assay for Farnesoid X Receptor (FXR) (AID 2282979; active means hit-call score of the fitted dose curve at least 0.9, where 1 is the maximum;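 further: hits raise reporter mRNA above DMSO so AC50 marks FXR activation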). The conditions noted are these: HepG2 Attagene TRANS FXR-GAL4 reporter transcription. Summed up:
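HepG2 cells transiently transfected with reporter constructs in which a chimeric FXR-GAL4 protein drives a GAL4-UAS reporter; 24 h compound exposure. Reporter mRNA measured by RT-PCR, FAM labelling, HpaI digestion and capillary electrophoresis; gain-of-signal versus DMSO.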

Experiment [19] deals with Nuclear receptor subfamily 1 group I member 3 (Homo sapiens) (UniProt Q14994). Kind of experiment: ATG_CAR_TRANS: Attagene TRANS-FACTORIAL HepG2 Assay for human Constitutive Androstane Receptor (CAR) (AID 2282969; active means hit-call score of the fitted dose curve at least 0.9, where 1 is the maximum;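 further: activators raise reporter mRNA above DMSO so AC50 marks induction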). The following applies: HepG2 Attagene TRANS-FACTORIAL CAR reporter. The method in brief: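 HepG2 cells transiently transfected with GAL4-UAS reporter units; TRANS format reads activity of exogenous chimeric NR-Gal4 protein. After 24 h dosing, reporter mRNA quantified by RT-PCR, 6-FAM labelling and capillary electrophoresis; gain of signal fitted against DMSO.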
Chain of Nuclear receptor subfamily 1 group I member 3 (Homo sapiens) (Q14994 whole entry, looked up, the tested form may be a part): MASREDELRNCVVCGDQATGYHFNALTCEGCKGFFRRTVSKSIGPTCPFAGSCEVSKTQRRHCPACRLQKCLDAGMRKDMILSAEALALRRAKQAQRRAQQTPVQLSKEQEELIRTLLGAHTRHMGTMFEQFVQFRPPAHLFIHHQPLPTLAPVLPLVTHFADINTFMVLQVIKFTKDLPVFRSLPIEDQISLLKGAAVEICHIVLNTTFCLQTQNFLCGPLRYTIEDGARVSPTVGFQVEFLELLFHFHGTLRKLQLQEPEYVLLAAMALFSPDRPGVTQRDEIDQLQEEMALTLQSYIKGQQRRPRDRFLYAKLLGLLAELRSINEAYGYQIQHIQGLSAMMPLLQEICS

Chain of Transcription factor Sp1 (Homo sapiens) (P08047 whole entry, looked up): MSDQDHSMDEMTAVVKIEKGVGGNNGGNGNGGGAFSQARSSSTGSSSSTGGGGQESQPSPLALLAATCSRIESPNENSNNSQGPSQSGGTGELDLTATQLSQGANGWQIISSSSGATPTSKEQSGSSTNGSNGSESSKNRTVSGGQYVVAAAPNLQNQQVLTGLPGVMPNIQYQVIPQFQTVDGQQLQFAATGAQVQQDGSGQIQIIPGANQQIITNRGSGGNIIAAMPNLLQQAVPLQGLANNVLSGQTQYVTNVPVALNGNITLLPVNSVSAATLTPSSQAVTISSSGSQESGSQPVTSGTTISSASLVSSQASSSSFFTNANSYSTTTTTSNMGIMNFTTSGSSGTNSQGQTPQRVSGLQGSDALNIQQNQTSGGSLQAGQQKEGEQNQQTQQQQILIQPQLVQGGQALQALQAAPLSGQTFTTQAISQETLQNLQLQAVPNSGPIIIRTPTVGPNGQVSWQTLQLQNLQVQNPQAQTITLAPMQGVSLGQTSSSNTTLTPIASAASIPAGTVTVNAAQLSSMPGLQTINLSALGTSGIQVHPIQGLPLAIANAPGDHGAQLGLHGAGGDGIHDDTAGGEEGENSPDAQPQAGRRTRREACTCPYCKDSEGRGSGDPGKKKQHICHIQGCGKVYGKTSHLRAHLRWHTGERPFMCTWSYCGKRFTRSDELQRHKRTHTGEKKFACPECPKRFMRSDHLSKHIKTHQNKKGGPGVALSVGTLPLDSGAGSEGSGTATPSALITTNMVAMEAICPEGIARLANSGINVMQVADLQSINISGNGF
Chain of Estrogen receptor (Homo sapiens) (P03372 whole entry, looked up, the tested form may be a part): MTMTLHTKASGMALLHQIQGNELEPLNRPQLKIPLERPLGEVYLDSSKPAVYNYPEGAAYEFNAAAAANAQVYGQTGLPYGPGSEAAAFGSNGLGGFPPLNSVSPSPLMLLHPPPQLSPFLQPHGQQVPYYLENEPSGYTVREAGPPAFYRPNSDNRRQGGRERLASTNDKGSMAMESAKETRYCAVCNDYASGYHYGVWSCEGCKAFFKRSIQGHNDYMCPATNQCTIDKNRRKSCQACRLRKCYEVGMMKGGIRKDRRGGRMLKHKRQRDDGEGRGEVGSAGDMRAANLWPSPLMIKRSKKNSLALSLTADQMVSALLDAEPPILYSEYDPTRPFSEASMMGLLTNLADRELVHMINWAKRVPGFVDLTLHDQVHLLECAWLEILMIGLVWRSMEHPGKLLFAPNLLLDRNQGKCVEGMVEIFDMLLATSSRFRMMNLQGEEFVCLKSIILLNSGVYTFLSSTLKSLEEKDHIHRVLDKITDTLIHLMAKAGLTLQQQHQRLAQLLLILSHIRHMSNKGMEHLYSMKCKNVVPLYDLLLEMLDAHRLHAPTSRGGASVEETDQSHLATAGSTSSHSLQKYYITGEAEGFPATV
Chain of Steroid hormone receptor ERR1 (Homo sapiens) (P11474 whole entry, looked up, the tested form may be a part): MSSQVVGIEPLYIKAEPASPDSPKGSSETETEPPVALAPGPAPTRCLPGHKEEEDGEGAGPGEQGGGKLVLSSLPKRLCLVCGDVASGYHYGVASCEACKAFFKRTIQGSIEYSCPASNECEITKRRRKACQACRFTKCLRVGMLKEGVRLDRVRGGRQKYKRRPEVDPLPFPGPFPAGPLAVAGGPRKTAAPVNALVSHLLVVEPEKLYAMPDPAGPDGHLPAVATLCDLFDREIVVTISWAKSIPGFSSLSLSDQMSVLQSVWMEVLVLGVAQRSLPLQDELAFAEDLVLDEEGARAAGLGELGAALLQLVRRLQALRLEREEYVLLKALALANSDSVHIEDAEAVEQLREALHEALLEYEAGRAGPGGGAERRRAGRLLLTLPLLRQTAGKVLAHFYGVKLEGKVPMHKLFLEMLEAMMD
Chain of X-box-binding protein 1 (Homo sapiens) (P17861 whole entry, looked up, the tested form may be a part): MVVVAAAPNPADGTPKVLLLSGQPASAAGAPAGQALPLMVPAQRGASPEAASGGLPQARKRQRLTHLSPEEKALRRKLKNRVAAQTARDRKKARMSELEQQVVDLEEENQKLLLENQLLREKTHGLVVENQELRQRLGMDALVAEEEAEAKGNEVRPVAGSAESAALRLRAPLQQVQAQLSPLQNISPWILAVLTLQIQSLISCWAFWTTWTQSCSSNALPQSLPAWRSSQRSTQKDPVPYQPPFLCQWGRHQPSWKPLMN
Chain of Signal transducer and activator of transcription 3 (Homo sapiens) (P40763 whole entry, looked up): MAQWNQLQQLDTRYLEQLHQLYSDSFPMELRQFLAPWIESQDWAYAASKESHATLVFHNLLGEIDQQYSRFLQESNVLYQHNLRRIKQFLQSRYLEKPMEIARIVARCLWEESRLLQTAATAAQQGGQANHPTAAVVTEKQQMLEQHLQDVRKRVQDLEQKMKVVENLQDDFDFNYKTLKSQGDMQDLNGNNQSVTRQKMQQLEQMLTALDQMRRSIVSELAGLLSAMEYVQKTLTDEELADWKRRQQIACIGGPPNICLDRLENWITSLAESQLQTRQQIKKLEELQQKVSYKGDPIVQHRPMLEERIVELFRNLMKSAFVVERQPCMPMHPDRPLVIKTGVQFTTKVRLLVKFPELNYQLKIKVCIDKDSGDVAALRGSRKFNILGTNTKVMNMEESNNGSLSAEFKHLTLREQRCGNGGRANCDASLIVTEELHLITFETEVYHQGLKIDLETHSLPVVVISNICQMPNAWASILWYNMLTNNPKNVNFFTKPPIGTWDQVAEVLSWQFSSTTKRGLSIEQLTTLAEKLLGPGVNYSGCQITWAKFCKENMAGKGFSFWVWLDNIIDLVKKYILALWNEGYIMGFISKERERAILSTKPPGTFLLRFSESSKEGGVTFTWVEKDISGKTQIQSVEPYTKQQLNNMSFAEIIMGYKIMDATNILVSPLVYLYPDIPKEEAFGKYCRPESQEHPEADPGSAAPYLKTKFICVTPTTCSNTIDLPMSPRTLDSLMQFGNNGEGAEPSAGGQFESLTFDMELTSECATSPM
Chain of Estrogen-related receptor gamma (Homo sapiens) (P62508 whole entry, looked up, the tested form may be a part): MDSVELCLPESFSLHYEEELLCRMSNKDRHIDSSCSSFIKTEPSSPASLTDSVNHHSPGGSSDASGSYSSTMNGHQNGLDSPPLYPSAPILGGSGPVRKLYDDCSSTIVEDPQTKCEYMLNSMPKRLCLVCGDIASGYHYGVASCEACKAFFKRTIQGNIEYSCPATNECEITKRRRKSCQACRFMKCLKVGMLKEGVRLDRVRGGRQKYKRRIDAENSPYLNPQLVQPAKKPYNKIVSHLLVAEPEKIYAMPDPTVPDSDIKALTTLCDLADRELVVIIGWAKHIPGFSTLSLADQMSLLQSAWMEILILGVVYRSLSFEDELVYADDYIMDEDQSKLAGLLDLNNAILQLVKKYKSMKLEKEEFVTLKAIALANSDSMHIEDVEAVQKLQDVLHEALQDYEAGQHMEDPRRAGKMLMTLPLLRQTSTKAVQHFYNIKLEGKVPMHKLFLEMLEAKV
Chain of Bile acid receptor (Homo sapiens) (Q96RI1 whole entry, looked up, the tested form may be a part): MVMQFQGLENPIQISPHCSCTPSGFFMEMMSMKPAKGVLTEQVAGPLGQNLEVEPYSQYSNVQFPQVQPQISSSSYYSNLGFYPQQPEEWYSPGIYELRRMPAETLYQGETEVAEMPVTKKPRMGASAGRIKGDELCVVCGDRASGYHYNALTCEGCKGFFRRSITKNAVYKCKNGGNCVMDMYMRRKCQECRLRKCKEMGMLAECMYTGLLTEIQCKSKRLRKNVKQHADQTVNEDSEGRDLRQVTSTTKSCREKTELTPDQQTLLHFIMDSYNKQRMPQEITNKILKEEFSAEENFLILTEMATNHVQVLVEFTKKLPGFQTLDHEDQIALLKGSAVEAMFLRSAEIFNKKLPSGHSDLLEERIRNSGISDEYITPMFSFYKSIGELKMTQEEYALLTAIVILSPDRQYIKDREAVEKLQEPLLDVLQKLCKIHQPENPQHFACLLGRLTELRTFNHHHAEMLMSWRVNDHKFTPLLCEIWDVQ

Regarding `CN(C)P(=O)(N(C)C)N(C)C`, the outcome in [1], in [2], in experiment [3], in experiment [4], in experiment [5] and in experiment [6] was inactive. The call in experiment [7], in experiment [8], in experiment [9], in experiment [10], in [11] and in experiment [12] was inactive. Further, the compound was classed as inactive in experiment [13], in experiment [14], in experiment [15], in [16], in experiment [17] and in experiment [18].
In the case of `COc1cc(-c2ccc(N)c(OC)c2)ccc1N`, the AC50 in experiment [1] is 43.9 µM (active) and 11.8 µM (active); in [2], 15.7 µM (active) and 33.6 µM (active); in experiment [4], 19.8 µM (active); in experiment [5] it was 7.03 µM (active) and 39.9 µM (active); in experiment [11], 27.8 µM (active) and 31 µM (active); in experiment [14] it was 27.7 µM (active) and 33.6 µM (active). In addition, the call in [3], in experiment [4], in [7], in [8], in experiment [9] and in experiment [10] was inactive. The call in experiment [19], in [13], in experiment [15] and in experiment [17] was inactive.
Turning to `CC(=[OH+])/C=C(/C)[O-].CC(=[OH+])/C=C(/C)[O-].CC(=[OH+])/C=C(/C)[O-].[Fe]`, the compound was classed as inactive in experiment [1], in experiment [2], in experiment [3], in experiment [4], in [5] and in experiment [6]. Further, the compound was called inactive in [7], in experiment [8], in [9], in experiment [10], in [11] and in experiment [12]. Besides, the outcome in [14], in [15], in [16] and in [18] was inactive.
For the compound `CCC(C)(C)c1ccc(O)c(C(C)(C)CC)c1`, the AC50 is 11.1 µM (active) in experiment [1]; 15.9 µM (active) in [11]; 33.4 µM (active) in experiment [19]; 33.4 µM (active) in experiment [12]; 49.5 µM (active) in experiment [18]. The compound was classed as inactive in experiment [2], in experiment [3], in [4], in experiment [5], in experiment [6] and in experiment [7]. The result in experiment [8], in [9], in [10], in [13], in experiment [14] and in experiment [15] was inactive.

As usually defined, the AC50 is the midpoint of the concentration-response curve, whichever way the signal moves.
